From PubChem BioAssay (NCI)
The panel holds about 83,000 compounds, 20% with a hit somewhere; the sample as a whole holds those more often.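 Testing used 96-well plates and a 48-hour single-concentration exposure. Example: -40 means 40% of the starting cells died.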 Values without a mark were called inactive. Active and inactive are the calls of the source. The calls were made as follows: active = growth percent below 10; inactive = the rest.

Tests used:
Assay in all cases: NCI-60 one-dose screen, 48 h (100 = growth as untreated, 0 = no growth, -100 = all killed)
Settings in all cases: 10 µM unless noted
[1] = tested on: HCT-15 colon
[2] = tested on: HT29 colon
[3] = tested on: SNB-75 CNS
[4] = tested on: SNB-19 CNS
[5] = tested on: U251 CNS
[6] = tested on: PC-3 prostate
[7] = tested on: SK-MEL-5 melanoma
[8] = tested on: UACC-62 melanoma
[9] = tested on: LOX IMVI melanoma
[10] = tested on: SK-MEL-28 melanoma
[11] = tested on: SN12C renal
[12] = tested on: UO-31 renal
[13] = tested on: TK-10 renal
[14] = tested on: ACHN renal
[15] = tested on: CAKI-1 renal
[16] = tested on: A498 renal
[17] = tested on: CCRF-CEM leukemia
[18] = tested on: MOLT-4 leukemia
[19] = tested on: EKVX NSCLC

Structure (SMILES)	growth [1]	growth [2]	growth [3]	growth [4] [%]	growth [5]	growth [6]	growth [7]	growth [8]	growth [9]	growth [10] [%]	growth [11]	growth [12]	growth [13] [%]	growth [14]	growth [15]	growth [16]	growth [17]	growth [18]	growth [19]
CCOC(=O)c1ccccc1SC(C[N+](=O)[O-])c1ccccc1 (centres undefined)	59.6%	5.22% (active)	85.1%	95.2	81.8%	78%	84.3%	97.8%	30.9%	98.3	93.4%	99.4%	92.9	88.7%	92.5%	87%	65.5%	94.3%	–
O=C1/C(=C\c2cccn2Cc2ccc(Cl)cc2)c2ccccc2N1c1c(Cl)cccc1Cl	61.4%	85.5%	82.2%	87.8	75.6%	57.5%	66.1%	71.7%	91.9%	91	–	63%	87.6	65.7%	75%	–	82.4%	75.1%	62.2%
COc1ccc(C2CC(c3ccc(Nc4ccnc5cc(Cl)ccc45)cc3)=NN2c2ccccc2)cc1 (centres undefined)	87.2%	52%	104%	109	81.9%	78%	79.9%	95%	100%	97.3	91.9%	93.9%	109	97.2%	85.1%	49.7%	69.8%	52.3%	–
O=C1/C(=C\c2cccn2Cc2ccc(F)cc2)c2ccccc2N1c1c(Cl)cccc1Cl	56.2%	81.5%	68.4%	81.3	75.7%	52%	57.7%	62%	91.1%	87.4	–	–	81	–	67.5%	106%	83%	74.1%	54.6%
Cc1cc(C)c2c(n1)sc1c(Nc3ccc(OCc4ccccc4)cc3)ncnc12	100%	103%	108%	101	98.4%	96.2%	104%	105%	91.7%	114	101%	85.1%	92.4	106%	97.5%	78.3%	86.6%	101%	–
O=C(N=Nc1c(Cl)c(O)c2ccccc2c1O)C(=O)Nc1cccc(C(F)(F)F)c1	68.9%	73.6%	31.3%	92.6	74.6%	58.2%	72.4%	83.2%	14.7%	101	13.2%	38.7%	116	58.4%	54.6%	84.9%	6.57% (active)	35.2%	–
CCOC(=O)C1=C(C)NC(SCc2nnc(-c3ccc(Cl)cc3)o2)=NC1c1ccc(Cl)cc1 (centres undefined)	67.6%	75.2%	73.7%	73	73.9%	48.8%	40.9%	49.9%	76.9%	79.8	–	48.7%	77.5	64.1%	61.6%	80.7%	39.7%	7.02% (active)	80.2%
O=C1/C(=C\c2cccn2C(=O)c2ccccc2)c2ccccc2N1c1c(Cl)cccc1Cl	64.7%	70%	71.9%	87.7	72.8%	73.9%	83%	59.1%	37.5%	74.1	–	66.8%	86.4	–	87.8%	90.4%	14.3%	27.9%	80.5%
Oc1ccc(Nc2ncnc3c2sc2ncccc23)cc1	50.9%	43.4%	40.9%	27.6	24.4%	47.4%	27.7%	3.13% (active)	8.47% (active)	65.7	17.1%	-9.84% (active)	59.7	9.05% (active)	13.1%	8.96% (active)	16%	12.2%	–
O=Cc1ccc2nc(C(Cl)(Cl)Cl)ccc2c1	101%	102%	99.9%	102	92.8%	98.4%	95%	106%	96.1%	105	104%	81.8%	101	101%	99.7%	93.6%	91.9%	98.4%	–
O=C(Nc1ccc(Oc2ccc(Nc3nc4ccccc4s3)cc2)cc1)Nc1ccc(Cl)c(C(F)(F)F)c1	8.45% (active)	-10.9% (active)	16.7%	22.5	2.67% (active)	3.08% (active)	-84.8% (active)	1.63% (active)	-88.3% (active)	25.3	1.99% (active)	14.1%	12.6	3.09% (active)	12.4%	-18.3% (active)	5.88% (active)	5.65% (active)	–
COc1ccc(C2C3=C(COC3=O)N(CCO)c3cc(OC)c(OC)cc32)cc1 (centres undefined)	98.9%	95.1%	93.3%	109	101%	106%	100%	107%	101%	115	102%	90.8%	93.4	99.8%	108%	103%	95.8%	88.2%	–
N#Cc1ccc(NC(=O)Nc2nc3ccc(OC(F)(F)F)cc3s2)cc1	0.568% (active)	-3.66% (active)	-8.15% (active)	15.1	4.34% (active)	2.88% (active)	-53.3% (active)	2.82% (active)	1.35% (active)	19.3	-4.65% (active)	–	–	-10.6% (active)	-15.5% (active)	-28.1% (active)	3.09% (active)	-13.9% (active)	-6.94% (active)
Cc1ccc(-c2nc3ccccc3c(=O)n2/N=C/c2cccc3ccccc23)cc1	74.3%	102%	74.3%	94.4	77%	63.3%	75.5%	69.4%	63.4%	85.6	82.3%	48.3%	101	80.7%	54.4%	109%	55.2%	55.9%	–
COc1cccc(OCC(O)CN2CCN(c3ccccc3)CC2)c1 (centres undefined)	117%	103%	96.5%	105	108%	109%	108%	94.3%	104%	81.4	105%	96.3%	151	109%	–	–	121%	–	103%
COc1cc(C(=O)/C=C/c2cn(-c3ccccc3)nc2-c2cccc(Nc3ccnc4cc(Cl)ccc34)c2)cc(OC)c1OC	87.4%	77.1%	107%	116	88.1%	107%	71.4%	104%	71.5%	93.9	90.9%	86.4%	133	108%	103%	99.6%	21%	63.3%	–
COc1cc(C2C=C(C)N=C3SC=NN32)cc(OC)c1OC (centres undefined)	106%	101%	105%	95.9	93.5%	72.7%	103%	100%	95.8%	100	100%	99.5%	109	102%	99%	90.9%	90.7%	97.2%	–
